GPR151 ag: activators of human GPR151, primary screen, cell-based, PathHunter beta-arrestin, luminescence; G-protein coupled receptor 151 (Homo sapiens), Q8TDV0; PathHunter beta-arrestin GPR151 cells; activation, % at 11.2 µM; hit rate 1% among 650,000; in the data active means activation above about 4.9%;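 further: 0% = median of compound wells and 100% = cells with positive control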
FBW7 act: FBW7 E3 ligase activators, primary screen, biochemical, AlphaScreen, human | F-box/WD repeat-containing protein 7 (Homo sapiens), Q969H0 | AlphaScreen FBW7–phospho-cyclin E peptide binding, activator screen | normalized activity (activation), % at 26.1 µM | hit rate 0.13% among 650,000 | AID 1259310, 2017; in the data active means normalized activity above about 1.9%;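 further: purified mutant Fbw7 with reduced substrate affinity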
TEAD-YAP inh: TEAD-YAP interaction inhibition, primary screen, TEAD-YAP interaction inhibitor project, luminescence, HEK-TIYL cells | TEAD-Gal4/YAP UAS-luciferase luminescence | inhibition, % at 9.12 µM | hit rate 1.4% among 640,000; in the data active means inhibition above about 32%;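 further: 0% = median of test compound wells and 100% = reference inhibitor wells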
MITF inh: MITF inhibitors, primary screen, biochemical, AlphaScreen, human; Microphthalmia-associated transcription factor (Homo sapiens), O75030; AlphaScreen MITF homodimerization, bead proximity signal; inhibition, % at 2.6 µM; hit rate 0.91% among 650,000; in the data active means inhibition above about 50%;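 further: 0% = vehicle wells with protein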
Target sequence (O75030 whole entry, looked up): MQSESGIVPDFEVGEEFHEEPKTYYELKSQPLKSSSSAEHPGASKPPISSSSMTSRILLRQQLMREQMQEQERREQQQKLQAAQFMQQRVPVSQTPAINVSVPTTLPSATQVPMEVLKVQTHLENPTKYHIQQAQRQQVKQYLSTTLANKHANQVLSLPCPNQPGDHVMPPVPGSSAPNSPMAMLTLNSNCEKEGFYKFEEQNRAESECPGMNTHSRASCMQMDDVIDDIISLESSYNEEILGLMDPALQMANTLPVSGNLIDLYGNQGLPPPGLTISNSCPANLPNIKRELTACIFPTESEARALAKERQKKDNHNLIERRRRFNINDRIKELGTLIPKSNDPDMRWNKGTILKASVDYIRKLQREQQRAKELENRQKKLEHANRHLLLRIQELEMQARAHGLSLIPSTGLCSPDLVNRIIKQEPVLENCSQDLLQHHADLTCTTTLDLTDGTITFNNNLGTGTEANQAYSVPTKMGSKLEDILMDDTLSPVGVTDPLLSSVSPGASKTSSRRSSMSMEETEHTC
MITF inh conf: MITF inhibitors, retest of hits, confirmation, biochemical, AlphaScreen, triplicate. shares compounds with MITF inh. AlphaScreen MITF homodimerization, biotin/His-MITF beads. inhibition, % at 2.6 µM. hit rate 16% among 4,700. AID 1259372, 2018;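 active means inhibition above a cutoff derived from the DMSO control wells, cut at about 28% in these data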;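 further: 0% = MITF dimer wells with DMSO only; inhibitors lower the bead chemiluminescence by keeping MITF from dimerizing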
AS interf ctr: AlphaScreen optical interference compounds, counter-screen for MITF inhibitor project, biochemical, triplicate | AID 1259376, 2018 | shares compounds with MITF inh | hit rate 7.6% among 4,700 | LysRS AlphaScreen counterscreen, signal interference | inhibition, % at 2.6 µM;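 active means inhibition above a cutoff derived from the DMSO control wells, cut at about 30% in these data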
* hit, by the source's call. Hits are enriched below; roughly 3.4% of the tested compounds scored in any of these assays.

CCN1CCN(CCOCCOc2ccc(I)cc2)CC1 was read as GPR151 ag 1, FBW7 act 1, TEAD-YAP inh 9, MITF inh 81*, MITF inh conf 5 and AS interf ctr 15.
Screening O=C1c2ccc([N+](=O)[O-])cc2C(=O)N1CCCCN1C(=O)c2ccc([N+](=O)[O-])cc2C1=O returned GPR151 ag 2, FBW7 act 0, TEAD-YAP inh 1 and MITF inh 0.
Screening COc1ccccc1CN1CCOCC1 returned GPR151 ag -1, FBW7 act 0, TEAD-YAP inh 11, MITF inh 58*, MITF inh conf -6 and AS interf ctr -8.
Screening O=C(C1CCNCC1)N1CCN(Cc2ccc3c(c2)OCO3)CC1 returned GPR151 ag 0, FBW7 act 0, TEAD-YAP inh -6, MITF inh 56*, MITF inh conf 9 and AS interf ctr 13.
Screening Cc1nc(SCc2ccc(Cl)c(Cl)c2)n[nH]1 returned GPR151 ag -1, FBW7 act 0, TEAD-YAP inh 8 and MITF inh 17.
CCN(CC(=O)Nc1ccc(C(C)=O)cc1)CC(=O)Nc1ccc2c(c1)OCCO2 was read as GPR151 ag 0, FBW7 act 0, TEAD-YAP inh -1, MITF inh 80*, MITF inh conf 9 and AS interf ctr 12.
COc1ccc(OC)c(NC(=O)CN(C)CC(=O)Nc2ccccc2Br)c1 was read as GPR151 ag 0, FBW7 act 0, TEAD-YAP inh -6, MITF inh 74*, MITF inh conf 15 and AS interf ctr 17.
Screening COC(CNc1cc(-c2ccccn2)nc(-c2ccccn2)n1)OC returned GPR151 ag 0, FBW7 act -1, TEAD-YAP inh 22, MITF inh 114*, MITF inh conf 116* and AS interf ctr 100*.
Screening CC(C)NCC(=O)Nc1c2c(nc3c1CCC3)CCCC2 returned GPR151 ag -1, FBW7 act 0, TEAD-YAP inh 0, MITF inh 75*, MITF inh conf 1 and AS interf ctr -3.
For NC(=O)c1cc2cc(Cl)ccc2oc1=Nc1ccc(F)cc1 the results were GPR151 ag 1, FBW7 act 0, TEAD-YAP inh 1 and MITF inh 4.
C=CCc1ccc(OCCn2ccnc2)c(OC)c1 was read as GPR151 ag -1, FBW7 act 0, TEAD-YAP inh -26 and MITF inh -28.
Screening C/C=C/c1ccc(OCCCNC2CCCC2)c(OC)c1 returned GPR151 ag -1, FBW7 act 0, TEAD-YAP inh 6, MITF inh 51*, MITF inh conf -6 and AS interf ctr 1.
`CCCCSC1=C(C#N)C(c2cccc([N+](=O)[O-])c2)C(C(C)=O)=C(C)N1` (configuration not stated) gave GPR151 ag 1, FBW7 act 0, TEAD-YAP inh -6, MITF inh 63*, MITF inh conf -9 and AS interf ctr 3.
`O=C1OC(c2ccccc2)=N/C1=C\c1cc2ccccc2nc1N1CCCCC1` gave GPR151 ag 0, FBW7 act 0, TEAD-YAP inh 2 and MITF inh 0.
`COc1ccc(CN2CCC(C(=O)N3CCOCC3)CC2)c(OC)c1` gave GPR151 ag 1, FBW7 act 0, TEAD-YAP inh -8, MITF inh 56*, MITF inh conf 11 and AS interf ctr 7.
Screening Clc1ccc(CN2CCN(C3CCCCC3)CC2)cc1 returned GPR151 ag 0, FBW7 act 0, TEAD-YAP inh -9, MITF inh 67*, MITF inh conf 5 and AS interf ctr 17.
For O=C(Nc1ccc(Oc2ccccc2)cc1)c1cncc(-c2ccccc2)c1 the results were GPR151 ag -1, FBW7 act 0, TEAD-YAP inh -2 and MITF inh -6.
Screening Cc1ccccc1C(=O)c1cccn1CC(=O)NC1CCCC1 returned GPR151 ag -1, FBW7 act 1, TEAD-YAP inh 6 and MITF inh 10.
Screening COc1cc(OC)c(CN2CCCC(CO)C2)cc1Br (configuration not stated) returned GPR151 ag 0, FBW7 act 0, TEAD-YAP inh 5, MITF inh 55*, MITF inh conf 1 and AS interf ctr 6.
`COCCN(Cc1c(C(=O)N(C)CCc2ccccc2)nc2c(C)cccn12)C(C)C` gave GPR151 ag 0, FBW7 act 0, TEAD-YAP inh 3 and MITF inh -2.
`CC1CCN(C(=O)C2CCN(Cc3ccccc3O)CC2)CC1` gave GPR151 ag -1, FBW7 act 1, TEAD-YAP inh 3 and MITF inh 38.
`CN(NC(=O)CN1CCOCC1)c1ccccc1` gave GPR151 ag -1, FBW7 act 0, TEAD-YAP inh -5, MITF inh 51*, MITF inh conf 1 and AS interf ctr 10.
For NC(=O)c1ccc(NC(=O)Cn2cc(S(=O)(=O)Cc3ccccc3)c3ccccc32)cc1 the results were GPR151 ag 0, FBW7 act 0, TEAD-YAP inh -4 and MITF inh 7.
CC(=O)Nc1ccc(NC(=O)C(C)N2C(=O)NC3(CCCCC3)C2=O)cc1 (configuration not stated) was read as GPR151 ag -2, FBW7 act 0, TEAD-YAP inh 17 and MITF inh 3.
`O=C(/C=C/c1cccc([N+](=O)[O-])c1)NC(=S)Nc1ccccc1C(=O)O` gave GPR151 ag 3, FBW7 act 0, TEAD-YAP inh 1, MITF inh 86*, MITF inh conf -11 and AS interf ctr 1.
`CCSc1nnc2c(n1)OC1(CCCC1)Nc1ccc(Br)cc1-2` gave GPR151 ag 0, FBW7 act 0, TEAD-YAP inh -14 and MITF inh -11.
For O=[N+]([O-])c1ccc(CN2CCC(N3CCN(c4ccccc4F)CC3)CC2)cc1 the results were GPR151 ag -1, FBW7 act 0, TEAD-YAP inh 16 and MITF inh -2.
Screening CC1=CC2=NC(=O)/C(=C\c3ccc(-c4ccccc4Cl)o3)C(=N)N2O1 returned GPR151 ag 1, FBW7 act 0, TEAD-YAP inh 3 and MITF inh 8.
Screening COc1ccc(CN2CCN(C(=O)c3ccc(F)cc3)CC2)cc1Br returned GPR151 ag 1, FBW7 act 0, TEAD-YAP inh -1, MITF inh 51*, MITF inh conf -2 and AS interf ctr 10.
Cn1c(=O)c2c(nc(Cl)n2Cc2ccc([N+](=O)[O-])cc2)n(C)c1=O was read as GPR151 ag 0, FBW7 act 0, TEAD-YAP inh 5 and MITF inh 5.

Screens (PubChem BioAssay)
